# Laboratory results as given in PubChem BioAssay (Tox21).
# Values without a mark were called inactive. Inconclusive results are not listed. Where a call stands in place of a potency, no number is given. The source made the active and inactive calls. Calls come from the whole dose curve; as a rule, active = well fitted curve in the direction sought with a large enough effect in the repeat runs; inconclusive = weak or mixed curves; inactive = no such curve, though single readings can be large; an effect the other way counts as inactive or inconclusive.
# Assays:
# [1] = qHTS RealTime-Glo MT Cell Viability Assay in HepG2 cells - 8 hour (AID 1224873); note: nearly all actives have a fitted effect of over 55% in size
# How it was run: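 Real-time viability: cells seeded at 600 per well together with NanoLuc and cell-permeant prosubstrate, compounds added after 5 h incubation. Luminescence tracked at 0, 8, 16, 24, 32 and 40 h of exposure.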
# [2] = qHTS RealTime-Glo MT Cell Viability Assay in HEK293 cells - 40 hour (AID 1224874); details: RealTime-Glo luminescence; max response: stronger effect = lower value; note: nearly all actives have a fitted effect of over 50% in size
# How it was run: (§1)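 Nonlytic bioluminescent viability monitoring. HEK293 at 600 cells/well with reagent; 5 h settle; compound transfer by pintool; plates held at 37 C and read at set time points.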
# [3] = A CellTox Green Cytotoxicity Assay to monitor cytotoxicity in HEK293 cells - 24 hour (AID 1224875); note: series mostly up to about 77 µM; nearly all actives have a fitted effect of over 45% in size
# How it was run: (§2)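 Cytotoxicity was tracked continuously in HEK293 cells by a DNA-binding dye excluded from viable cells. Compounds were transferred in DMSO 5 h after seeding; fluorescence was recorded at intervals up to 40 h.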
# [4] = A CellTox Green Cytotoxicity Assay to monitor cytotoxicity in HepG2 cells - 16 hour (AID 1224876); note: nearly all actives have a fitted effect of over 45% in size
# How it was run: (§3)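 Real-time, homogeneous cytotoxicity readout: dead-cell DNA staining by CellTox Green in HepG2 monolayers, fluorescence measured at timed intervals up to 40 h of continuous compound exposure.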
# [5] = qHTS RealTime-Glo MT Cell Viability Assay in HepG2 cells - 32 hour (AID 1224877); note: nearly all actives have a fitted effect of over 55% in size
# How it was run: (§4)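 HepG2 cells (600/well) were dispensed with RealTime-Glo reagents, incubated 5 h at 37 °C, then treated with compounds in DMSO for up to 40 h. Nonlytic NanoLuc luminescence reflecting viable cells was read at each stated time point.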
# [6] = A CellTox Green Cytotoxicity Assay to monitor cytotoxicity in HepG2 cells - 24 hour (AID 1224878); note: nearly all actives have a fitted effect of over 45% in size
# How it was run: as §3
# [7] = A CellTox Green Cytotoxicity Assay to monitor cytotoxicity in HepG2 cells - 40 hour (AID 1224879); note: nearly all actives have a fitted effect of over 40% in size
# How it was run: as §3
# [8] = qHTS RealTime-Glo MT Cell Viability Assay in HEK293 cells - 0 hour (AID 1224880); note: top concentration of the series differs between compounds; nearly all actives have a fitted effect of over 45% in size
# How it was run: as §1
# [9] = A CellTox Green Cytotoxicity Assay to monitor cytotoxicity in HEK293 cells - 32 hour (AID 1224881); note: nearly all actives have a fitted effect of over 40% in size
# How it was run: as §2
# [10] = A CellTox Green Cytotoxicity Assay to monitor cytotoxicity in HepG2 cells - 32 hour (AID 1224883); note: nearly all actives have a fitted effect of over 50% in size
# How it was run: as §3
# [11] = A CellTox Green Cytotoxicity Assay to monitor cytotoxicity in HEK293 cells - 8 hour (AID 1224884); note: nearly all actives have a fitted effect of over 35% in size
# How it was run: as §2
# [12] = qHTS RealTime-Glo MT Cell Viability Assay in HepG2 cells - 16 hour (AID 1224885); note: nearly all actives have a fitted effect of over 50% in size
# How it was run: as §4
# [13] = qHTS RealTime-Glo MT Cell Viability Assay in HEK293 cells - 24 hour (AID 1224886); note: top concentration of the series differs between compounds; nearly all actives have a fitted effect of over 50% in size
# How it was run: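 HEK293 cells seeded with NanoLuc/prosubstrate reagent, rested 5 h at 37 C, then dosed and kept at 37 C up to 40 h. Nonlytic real-time luminescence from viable cells read at 0, 8, 16, 24, 32 and 40 h.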
# [14] = qHTS RealTime-Glo MT Cell Viability Assay in HEK293 cells - 8 hour (AID 1224887)
# How it was run: as §1
# [15] = A CellTox Green Cytotoxicity Assay to monitor cytotoxicity in HEK293 cells - 16 hour (AID 1224888); note: nearly all actives have a fitted effect of over 35% in size
# How it was run: as §2
# [16] = qHTS RealTime-Glo MT Cell Viability Assay in HepG2 cells - 0 hour (AID 1224889); note: nearly all actives have a fitted effect of over 50% in size; note: potency is the fitted concentration of half-maximal effect
# How it was run: as §4
# [17] = qHTS assay to identify small molecule antagonists of the estrogen receptor alpha (ER-alpha) signaling pathway using the BG1 cell line in the presence of 0.1 nM 17-beta-estradiol - cell viability counter screen (AID 1259241); note: nearly all actives have a fitted effect of over 40% in size
# How it was run: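 Live-cell protease activity (CellTiter-Fluor fluorescence, 30 min) was read in the same wells after VM7Luc4E2 cells had been exposed to compounds with 0.1 nM 17beta-estradiol for 22 hr at 37C.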
# [18] = qHTS assay to identify small molecule antagonists of the androgen receptor (AR) signaling pathway using the MDA cell line in the presence of 0.5 nM R1881 - cell viability counter screen (AID 1259242); note: nearly all actives have a fitted effect of over 45% in size
# How it was run: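 Cytotoxicity toward MDA-kb2 cells is measured by CellTiter-Fluor live-cell protease fluorescence after 16 hr compound exposure at 37C in the presence of 0.5 nM R1881 stimulator.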
# [19] = A CellTox Green Cytotoxicity Assay to monitor cytotoxicity in HepG2 cells - 8 hour (AID 1224890); note: nearly all actives have a fitted effect of over 45% in size
# How it was run: as §3
# [20] = A CellTox Green Cytotoxicity Assay to monitor cytotoxicity in HepG2 cells - 0 hour (AID 1224882); note: nearly all actives have a fitted effect of over 35% in size
# How it was run: as §3
smiles,measurement,setting,value
CC(=O)OCC(=O)[C@@]1(O)[C@H](C)C[C@H]2[C@@H]3CCC4=CC(=O)C=C[C@]4(C)[C@@]3(F)[C@@H](O)C[C@@]21C,outcome,[1],inactive
same,max response,[2],5.93%
same,outcome,[3],inactive
same,outcome,[4],inactive
same,Potency,[5],inactive
same,outcome,[6],inactive
same,Potency,[7],inactive
same,Potency,[8],inactive
same,outcome,[9],inactive
same,Potency,[10],inactive
same,outcome,[11],inactive
same,outcome,[12],inactive
same,Potency,[13],inactive
same,Potency,[14],inactive
same,outcome,[15],inactive
same,Potency,[16],9.52 µM (active)
same,outcome,[17],inactive
same,outcome,[18],inactive
CO[C@@]1(NC(=O)C(C(=O)O)c2ccc(O)cc2)C(=O)N2C(C(=O)O)=C(CSc3nnnn3C)CO[C@@H]21 (some centres not stated),outcome,[1],inactive
same,max response,[2],11.1%
same,outcome,[3],inactive
same,outcome,[4],inactive
same,Potency,[5],inactive
same,outcome,[6],inactive
same,Potency,[7],inactive
same,Potency,[8],inactive
same,outcome,[9],inactive
same,Potency,[10],inactive
same,outcome,[11],inactive
same,outcome,[12],inactive
same,Potency,[13],inactive
same,Potency,[14],inactive
same,outcome,[15],inactive
same,Potency,[16],inactive
same,outcome,[19],inactive
same,outcome,[17],inactive
same,outcome,[18],inactive
Nc1c2c(nc3c1CCC3)CCCC2,outcome,[1],inactive
same,max response,[2],0.303%
same,outcome,[3],inactive
same,outcome,[4],inactive
same,Potency,[5],inactive
same,outcome,[6],inactive
same,Potency,[7],inactive
same,Potency,[8],inactive
same,outcome,[9],inactive
same,Potency,[10],inactive
same,outcome,[11],inactive
same,outcome,[12],inactive
same,Potency,[13],inactive
same,Potency,[14],inactive
same,outcome,[15],inactive
same,Potency,[16],inactive
same,outcome,[19],inactive
same,outcome,[17],inactive
same,outcome,[18],inactive
CC(=O)c1cnccn1,outcome,[1],inactive
same,max response,[2],3.82%
same,outcome,[3],inactive
same,outcome,[4],inactive
same,Potency,[5],inactive
same,outcome,[6],inactive
same,Potency,[7],inactive
same,Potency,[8],inactive
same,outcome,[9],inactive
same,Potency,[20],inactive
same,Potency,[10],inactive
same,outcome,[11],inactive
same,outcome,[12],inactive
same,Potency,[13],inactive
same,Potency,[14],inactive
same,Potency,[16],inactive
same,outcome,[17],inactive
same,outcome,[18],inactive
CC(C)(C#N)Nc1nc(Cl)nc(NC2CC2)n1,outcome,[1],inactive
same,max response,[2],1.79%
same,outcome,[3],inactive
same,outcome,[4],inactive
same,Potency,[5],inactive
same,outcome,[6],inactive
same,Potency,[7],inactive
same,Potency,[8],inactive
same,outcome,[9],inactive
same,Potency,[20],inactive
same,Potency,[10],inactive
same,outcome,[12],inactive
same,Potency,[13],inactive
same,Potency,[14],inactive
same,outcome,[15],inactive
same,Potency,[16],inactive
same,outcome,[19],inactive
same,outcome,[17],inactive
same,outcome,[18],inactive
CCOC(=O)c1ccccc1,outcome,[1],inactive
same,max response,[2],-0.292%
same,outcome,[3],inactive
same,outcome,[4],inactive
same,Potency,[5],inactive
same,outcome,[6],inactive
same,Potency,[7],inactive
same,Potency,[8],inactive
same,outcome,[9],inactive
same,Potency,[20],inactive
same,Potency,[10],inactive
same,outcome,[11],inactive
same,outcome,[12],inactive
same,Potency,[13],inactive
same,Potency,[14],inactive
same,Potency,[16],inactive
same,outcome,[19],inactive
same,outcome,[17],inactive
same,outcome,[18],inactive
C[C@H]1[C@H](NC(=O)/C(=N/OC(C)(C)C(=O)O)c2csc(N)n2)C(=O)N1S(=O)(=O)O (stereo in doubt),outcome,[1],inactive
same,max response,[2],5.51%
same,outcome,[3],inactive
same,outcome,[4],inactive
same,Potency,[5],inactive
same,outcome,[6],inactive
same,Potency,[7],inactive
same,Potency,[8],inactive
same,outcome,[9],inactive
same,Potency,[20],inactive
same,Potency,[10],inactive
same,outcome,[11],inactive
same,outcome,[12],inactive
same,Potency,[14],inactive
same,outcome,[15],inactive
same,Potency,[16],inactive
same,outcome,[19],inactive
same,outcome,[17],inactive
same,outcome,[18],inactive
CC(=O)NC(=O)c1ccccc1O,outcome,[1],inactive
same,max response,[2],7.94%
same,outcome,[3],inactive
same,outcome,[4],inactive
same,Potency,[5],inactive
same,outcome,[6],inactive
same,Potency,[7],inactive
same,Potency,[8],inactive
same,outcome,[9],inactive
same,Potency,[20],inactive
same,Potency,[10],inactive
same,outcome,[11],inactive
same,outcome,[12],inactive
same,Potency,[13],inactive
same,Potency,[14],inactive
same,Potency,[16],inactive
same,outcome,[19],inactive
same,outcome,[17],inactive
same,outcome,[18],inactive
CCCCOC(=O)CCC(C)=O,outcome,[1],inactive
same,max response,[2],-4.42%
same,outcome,[3],inactive
same,outcome,[4],inactive
same,Potency,[5],inactive
same,outcome,[6],inactive
same,Potency,[7],inactive
same,outcome,[9],inactive
same,Potency,[20],inactive
same,Potency,[10],inactive
same,outcome,[11],inactive
same,outcome,[12],inactive
same,Potency,[13],inactive
same,Potency,[14],inactive
same,outcome,[15],inactive
same,Potency,[16],inactive
same,outcome,[19],inactive
same,outcome,[17],inactive
same,outcome,[18],inactive
CN(C)C(=O)Oc1cccc([N+](C)(C)C)c1,outcome,[1],inactive
same,max response,[2],6.55%
same,outcome,[3],inactive
same,outcome,[4],inactive
same,Potency,[5],inactive
same,outcome,[6],inactive
same,Potency,[7],inactive
same,outcome,[9],inactive
same,Potency,[20],inactive
same,Potency,[10],inactive
same,outcome,[11],inactive
same,outcome,[12],inactive
same,Potency,[13],inactive
same,Potency,[14],inactive
same,outcome,[15],inactive
same,Potency,[16],inactive
same,outcome,[19],inactive
same,outcome,[17],inactive
same,outcome,[18],inactive
CC(N)C12CC3CC(CC(C3)C1)C2 (configuration not stated),outcome,[1],inactive
same,max response,[2],-3.62%
same,outcome,[3],inactive
same,outcome,[4],inactive
same,Potency,[5],inactive
same,outcome,[6],inactive
same,Potency,[7],inactive
same,Potency,[8],inactive
same,outcome,[9],inactive
same,Potency,[10],inactive
same,outcome,[11],inactive
same,Potency,[13],inactive
same,Potency,[14],inactive
same,outcome,[15],inactive
same,Potency,[16],inactive
same,outcome,[19],inactive
same,outcome,[17],inactive
same,outcome,[18],inactive
O=S(=O)(O)c1cccc2ccccc12,outcome,[1],inactive
same,max response,[2],14.6%
same,outcome,[3],inactive
same,outcome,[4],inactive
same,Potency,[5],inactive
same,outcome,[6],inactive
same,Potency,[8],inactive
same,outcome,[9],inactive
same,Potency,[20],inactive
same,Potency,[10],inactive
same,outcome,[11],inactive
same,outcome,[12],inactive
same,Potency,[13],inactive
same,Potency,[14],inactive
same,outcome,[15],inactive
same,Potency,[16],inactive
same,outcome,[19],inactive
same,outcome,[18],inactive
CC(C)C[C@@H](N)C(=O)O,"viability change, negative = cytotoxic",[1],0.12% [at 15.8 µM]
same,max response,[2],5.97%
same,activity change,[3],-2.57% [at 15.8 µM]
same,cytotoxicity increase,[4],-14.3% [at 15.8 µM]
same,"activity change, negative = cytotoxic",[5],4.67% [at 15.8 µM]
same,cytotoxicity,[6],-14.3% [at 15.8 µM]
same,cytotoxicity increase,[7],0.791% [at 15.8 µM]
same,"activity change, negative = cytotoxicity",[8],5.62% [at 15.8 µM]
same,cytotoxicity increase,[9],-1.55% [at 15.8 µM]
same,cytotoxicity increase,[10],-8.17% [at 15.8 µM]
same,cytotoxicity increase,[11],-0.255% [at 15.8 µM]
same,"activity change, negative = cytotoxic",[12],2.37% [at 15.8 µM]
same,"activity change, negative = cytotoxicity",[13],1.4% [at 15.8 µM]
same,"activity change, negative = cytotoxicity",[14],7.72% [at 15.8 µM]
same,activity change,[15],1.15% [at 15.8 µM]
same,"activity change, negative = cytotoxicity",[16],0.397% [at 15.8 µM]
same,"activity change, negative = cytotoxicity",[17],-0.157% [at 19 µM]
same,"viability change, negative = cytotoxic",[18],-2.1% [at 19 µM]
